# Reference: PubChem BioAssay (Tox21)
# Records with an inconclusive call do not appear. The source made the active and inactive calls. Calls follow the shape of the dose curve; as a rule, active = well fitted cell-killing curve with a large enough effect in the repeat runs; inconclusive = weak or mixed curves, or effect the other way; inactive = flat fitted curve, though single readings scatter.
# Assay: qHTS assay to identify small molecule antagonists of the estrogen related receptor signaling pathway with the pleiotropic PPARgamma coactivator (PGC) cell viability counter screen (AID 1224822;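 also: viability read after 17.5 h compound exposure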)
# Conditions: ERR/PGC reporter cell line viability counter screen; series mostly up to 46.1 µM; viability change, negative = cytotoxic: at the top concentration
# Excerpt: National Center for Advancing Translational Sciences [NCATS]
# NIH Chemical Genomics Center [NCGC]
# U.S. Environmental Protection Agency [EPA]
# National Institutes of Environmental Health Sciences [NIEHS]
# National Toxicology Program [NTP]
# U.S. Food and Drug Administration [FDA]
# Estrogen related receptors (ERRs), the first orphan nuclear receptors discovered, play an important role in the control of cellular energy metabolism. ERRs are required for high-energy production in response to the environmental challenges. The pleiotropic PPARgamma coactivator (PGC) is a major partner of ERR and a key regulator in energy homeostasis. Together they have been implicated in the etiology of metabolic disorders such as Type 2 diabetes and metabolic syndrome. ERR-alpha was also identified as an adverse marker for breast cancer progression; ERR-alpha-positive tumors have a poor prognosis. To screen and to identify environmental compounds that perturb the ERR and PGC/ERR signaling pathways could provide valuable information for potential therapeutic or preventive measures in the treatment of metabolic disease. To differentiate true PGC/ERR antagonists or agonist from cytotoxic substances, the assay is multiplexed with cell viability assay.
# Tox21 Assay Protocol Summary:
# The PGC/ERR cells were dispensed at 2,000 cells/5 ul/well in 1536-well white plates using a Multidrop dispenser. After the assay plates were incubated at a 37 C/5% CO2 incubator for 6 hours, 23 nL of compounds dissolved in DMSO, positive and negative controls or DMSO only was transferred to the assay plate by a pin tool. The plates were incubated at 37 C for 17.5 hours. 1 ul/well of CellTiter-Fluor reagent was added into the assay plates using a Flying Reagent Dispenser. After 30 min incubation at 37 C/5% CO2, the fluorescence intensity in the plates was measured using a ViewLux plate reader.
# % is scaled to controls: 0 for no effect and ±100 for the full control effect; potency is read from the fitted curve at half-maximal effect.
Structure (SMILES),"viability change, negative = cytotoxic",Potency
O=C(O)Cc1ccccc1Nc1c(Cl)cccc1Cl,4.18% (inactive),–
Oc1ccccc1O,-15.4% (inactive),–
Nc1nc2c(ncn2COCCO)c(=O)[nH]1,12.6% (inactive),–
CCCCN(CCCC)CC(O)c1cc(Cl)cc2c1-c1ccc(Cl)cc1/C2=C/c1ccc(Cl)cc1 (stereo not drawn),7.39% (inactive),–
Cc1cc(C)c(/C=C2\C(=O)Nc3ccccc32)[nH]1,-3.1% (inactive),–
O=c1c(O)c(-c2ccc(O)cc2O)oc2cc(O)cc(O)c12,-14.3% (inactive),–
O=C1CCc2cc(OCCCCc3nnnn3C3CCCCC3)ccc2N1,-7.58% (inactive),–
CC(CCc1ccccc1)NCC(O)c1ccc(O)c(C(N)=O)c1 (stereo not drawn),-15.9% (inactive),–
CC[N+](CC)(CC)CCOc1ccc(/C=C/c2ccccc2)cc1,-13% (inactive),–
CC(N=C(NC#N)Nc1ccncc1)C(C)(C)C (stereo not drawn),3.41% (inactive),–
Cc1cc(C(C)(C)C)cc(C)c1CC1=NCCN1,3.14% (inactive),–
CN1CCN2c3ccccc3Cc3ccccc3C2C1 (stereo not drawn),-6% (inactive),–
CC(C)(C)c1ccc(C(O)CCCN2CCC(C(O)(c3ccccc3)c3ccccc3)CC2)cc1 (stereo not drawn),–,22 µM (active)
